The values below come from PubChem BioAssay (NCI).

The panel holds about 83,000 compounds, 20% with a hit somewhere; the sample as a whole holds those more often.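 Step 1: grow cells in 96-well plates. Step 2: add test compound at a single concentration. Step 3: incubate 48 h. Step 4: record percent growth.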 Unmarked numbers belong to inactive results. The source made the active and inactive calls. How the source made its calls: active means growth percent below 10; inactive means the rest.

Among the test systems are HCT-15 colon; HT29 colon; SNB-75 CNS; SNB-19 CNS; U251 CNS; PC-3 prostate; SK-MEL-5 melanoma; UACC-62 melanoma; LOX IMVI melanoma; SK-MEL-28 melanoma; SK-MEL-2 melanoma; EKVX NSCLC; SN12C renal; UO-31 renal; TK-10 renal; ACHN renal; CAKI-1 renal; A498 renal; CCRF-CEM leukemia; MOLT-4 leukemia.
What all share (test): NCI-60 one-dose screen, 48 h (100 = growth as untreated, 0 = no growth, -100 = all killed)
Holding throughout (conditions): 10 µM unless noted

`C=C1C(=O)O[C@H]2[C@H]1CC/C(COC(=O)NCc1ccc(Cn3c(=O)sn(CCI)c3=O)cc1)=C\CC[C@@]1(C)O[C@@H]21`: the growth is 41.1% with HCT-15 colon; 39.8% in the assay with HT29 colon; 81.2% with SNB-75 CNS; 97.2% in the assay with SNB-19 CNS; 73.3% in the assay with U251 CNS; 75.6% with PC-3 prostate. Also, the growth was 98.8% with SK-MEL-5 melanoma; 65.4% with UACC-62 melanoma; 35.1% in the assay on LOX IMVI melanoma; 55.5% in the assay on SK-MEL-28 melanoma; 73.9% in the assay with SK-MEL-2 melanoma; 91% with EKVX NSCLC. Moreover, the growth was 70.3% in the assay on SN12C renal; 68.3% with UO-31 renal; 0.429% (active) in the assay with TK-10 renal; 27.7% in the assay with ACHN renal; 7% (active) in the assay with CAKI-1 renal; 120% in the assay with A498 renal. The growth with CCRF-CEM leukemia was -16.1% (active); in the assay on MOLT-4 leukemia, -6.69% (active).
With `O=S(=O)(NCCNc1cc(-c2c(-c3cccc(O)c3)nc3sccn23)ccn1)c1ccc(C(F)(F)F)cc1`, the growth with HCT-15 colon is 25.2%; in the assay with HT29 colon, 32.6%; with SNB-75 CNS, 38.3%; in the assay on SNB-19 CNS, 54.8%; in the assay on U251 CNS, 34.8%; in the assay with PC-3 prostate, 31.4%. For the same compound, the growth in the assay with SK-MEL-5 melanoma was -2.62% (active); with UACC-62 melanoma, 40.1%; with LOX IMVI melanoma, 37.8%; with SK-MEL-28 melanoma, 55.7%; with SK-MEL-2 melanoma, 43.9%; in the assay with EKVX NSCLC, 35.7%. The growth with SN12C renal was 35.6%; in the assay on UO-31 renal, -71.8% (active); with TK-10 renal it was 67.9%; with ACHN renal, 33.2%; in the assay with CAKI-1 renal, 29.3%; with A498 renal it was 40.2%. Besides, the growth was 25.4% with CCRF-CEM leukemia and 9.21% (active) in the assay with MOLT-4 leukemia.
With `Fc1cc2c(cc1Cl)N(c1ncnc3ccc(-c4cnc5[nH]ncc5c4)cc13)CC2`, the growth in the assay on HCT-15 colon is 58.8%; in the assay with HT29 colon, 56.3%; with SNB-75 CNS, 19.7%; in the assay with SNB-19 CNS, 69.4%; in the assay with U251 CNS it was 76.6%; with PC-3 prostate, 53.9%. The growth in the assay on SK-MEL-5 melanoma was 85.2%; with UACC-62 melanoma it was 58.1%; in the assay with LOX IMVI melanoma, 47.2%; in the assay with SK-MEL-28 melanoma it was 83.4%; in the assay with SK-MEL-2 melanoma, 91.4%; in the assay with EKVX NSCLC, 41.9%. The growth was 47.6% in the assay on SN12C renal; 21.8% with UO-31 renal; 54.6% in the assay on TK-10 renal; 30.9% in the assay on ACHN renal; 38.7% in the assay on CAKI-1 renal; -6.52% (active) in the assay on A498 renal. Besides, the results for the growth in the assay with CCRF-CEM leukemia and in the assay with MOLT-4 leukemia were 71.1% and 60.1%, respectively.
For `N#CCSc1nnc2n(Cc3ccccc3)c(=O)c3c4c(sc3n12)CCCC4`, the growth was 96.2% in the assay on HCT-15 colon; 111% in the assay with HT29 colon; 91.1% with SNB-75 CNS; 104% in the assay on SNB-19 CNS; 101% with U251 CNS; 95.2% with PC-3 prostate. Further, the growth in the assay on SK-MEL-5 melanoma was 95.3%; in the assay with UACC-62 melanoma, 95.6%; with LOX IMVI melanoma, 98.1%; with SK-MEL-28 melanoma it was 116%; in the assay on SK-MEL-2 melanoma, 96%; in the assay on EKVX NSCLC it was 94.1%. Further, the growth in the assay with SN12C renal was 96.8%; in the assay on UO-31 renal, 76.2%; in the assay on TK-10 renal, 103%; in the assay on ACHN renal, 106%; in the assay on CAKI-1 renal, 86.2%; with A498 renal, 93.4%. Also, the growth was 86.5% in the assay with CCRF-CEM leukemia and 90.7% with MOLT-4 leukemia.
Consider `Brc1ccc(-n2cc(-c3nn[nH]n3)c(-c3cccs3)n2)cc1`, for which the growth in the assay with HCT-15 colon is 95.3%; in the assay with HT29 colon, 113%; in the assay with SNB-75 CNS, 92.5%; in the assay on SNB-19 CNS it was 90.9%; in the assay with U251 CNS, 93%; in the assay on PC-3 prostate it was 98.9%. The growth in the assay on SK-MEL-5 melanoma was 101%; with UACC-62 melanoma, 92.7%; in the assay with LOX IMVI melanoma, 101%; in the assay with SK-MEL-28 melanoma, 103%; in the assay with SK-MEL-2 melanoma, 101%; with EKVX NSCLC, 90.5%. Moreover, the growth in the assay on SN12C renal was 88.9%; in the assay with UO-31 renal, 63.7%; in the assay on TK-10 renal, 104%; in the assay with ACHN renal, 89.4%; in the assay on CAKI-1 renal it was 91.1%; in the assay on A498 renal, 81.5%. The figures for the growth in the assay with CCRF-CEM leukemia and with MOLT-4 leukemia were 103% and 101%, respectively.
With `CCOC(=O)c1cc2c(=O)oc3ccccc3c2oc1=O`, the growth with HCT-15 colon is 96%; in the assay with HT29 colon it was 96%; in the assay with SNB-75 CNS it was 82.1%; in the assay on SNB-19 CNS, 105%; in the assay with U251 CNS, 91.6%; with PC-3 prostate, 69.3%. The growth with SK-MEL-5 melanoma was 106%; in the assay on UACC-62 melanoma, 95.8%; in the assay on LOX IMVI melanoma, 91.5%; with SK-MEL-28 melanoma, 116%; in the assay on SK-MEL-2 melanoma, 78.1%; with EKVX NSCLC, 111%. In addition, the growth was 98.3% in the assay with SN12C renal; 82.7% in the assay on UO-31 renal; 98.6% in the assay with TK-10 renal; 89.8% in the assay on ACHN renal; 111% with CAKI-1 renal; 106% with A498 renal. The growth is 88.5% in the assay on CCRF-CEM leukemia and 87.1% in the assay on MOLT-4 leukemia.
For `CCOc1nc(-c2ccccc2)cc2c(O)c(C(=O)NN)[nH]c(=O)c12`, the growth with HCT-15 colon was 106%; with HT29 colon it was 114%; in the assay with SNB-75 CNS, 86.4%; in the assay on SNB-19 CNS, 106%; with U251 CNS it was 106%; in the assay on PC-3 prostate it was 83%. For the same compound, the growth in the assay on SK-MEL-5 melanoma is 105%; in the assay on UACC-62 melanoma, 106%; in the assay with LOX IMVI melanoma it was 101%; with SK-MEL-28 melanoma, 99.8%; in the assay on SK-MEL-2 melanoma, 83.7%; in the assay on EKVX NSCLC, 108%. Moreover, the growth with SN12C renal is 109%; in the assay with UO-31 renal it was 88.6%; in the assay with TK-10 renal, 120%; in the assay with ACHN renal, 107%; in the assay with CAKI-1 renal, 109%; in the assay with A498 renal, 115%. In addition, the values for the growth in the assay with CCRF-CEM leukemia and in the assay with MOLT-4 leukemia were 103% and 113%, respectively.
